Laboratory results taken from PubChem BioAssay (NCI).
The panel holds about 83,000 compounds, 20% with a hit somewhere; the sample as a whole holds those more often.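 Percent growth is the endpoint: 0 to 100 indicates growth inhibition (40 means 60% inhibition), 0 means no net growth, and negative values indicate cell death.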 Unmarked numbers belong to inactive results. The source made the active and inactive calls. Rule for the calls: active = growth percent below 10; inactive = the rest.

Tested on: SK-OV-3 ovarian
Test: NCI-60 one-dose screen, 48 h (100 = growth as untreated, 0 = no growth, -100 = all killed)
Settings: 10 µM unless noted

Compound | growth
CO/C=C/C(=O)c1cc2cnc3c(=N)cc(NC(=O)C(C)C)c([nH]1)c23 | -25.7% (active)
Cc1cc2c(-c3nc4ccccn4c3Nc3cccc4ccccc34)c(O)c(O)cc2c(O)c1-c1c(C)cc2c(-c3nc4ccccn4c3Nc3cccc4ccccc34)c(O)c(O)cc2c1O | 24.2%
Cc1cc(N2CCOCC2)nc(N(CCNc2ccnc3cc(Cl)ccc23)Cc2cccs2)n1 | 61.5%
CCCCCCCC(=O)SCC/C=C/[C@@H]1CC(=O)NCc2cc(ccn2)C2=N[C@@](C)(CS2)C(=O)N[C@@H](C(C)C)C(=O)O1 | -22.6% (active)
Cc1sc2c(c1C)c(=O)nc1c(-c3nc4ccccc4s3)n[nH]n12 | 91.4%
CC(C)(C)CC(C)(C)Nc1c(-c2c(O)c3ccccc3oc2=O)nc2c(Cl)cc(C(F)(F)F)cn12 | 93%
CCOc1cccc(/C=N/NC(=O)c2ccccc2Nc2ccnc(C(F)(F)F)c2)c1O | 8.43% (active)
Cc1cc2c(-c3nc4ccccn4c3NC3CCCCC3)c(O)c(O)cc2c(O)c1-c1c(C)cc2c(-c3nc4ccccn4c3NC3CCCCC3)c(O)c(O)cc2c1O | 41.5%
C=CCC(=O)N[C@H](/C=C/C(=O)O)Cc1ccc(-c2cc(Cl)cc(Cl)c2)cc1 | 87.3%
CN1CCN(c2nc(NCCNc3ccnc4cc(Cl)ccc34)c3ccccc3n2)CC1 | 44.6%
C[C@@H](C[C@H](CCO)c1cc(C(F)(F)F)cc(C(F)(F)F)c1)c1ccc2ccccc2c1 | 98.3%
